Source: PubChem BioAssay (NCI)
About 79,000 compounds went through this panel and 15% of them were active in at least one assay; those are over-represented in the sample as a whole. Rule as the data show it: active = growth inhibition above about 70%; inactive = the rest. Where a SMILES comes first, the peptide text is derived from it. The star is where a group is joined. Trt = c1ccc(C(c2ccccc2)(c2ccccc2)*)cc1; Benzhydryl = c1ccc(C(c2ccccc2)*)cc1; Cbz = O=C(OCc1ccccc1)*

What was measured:
[1] = NCI Yeast Anticancer Drug Screen. Data for the rad50 strain (AID 155);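 also: 0% = growth of vehicle-only cultures of the same strain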; conditions: S. cerevisiae rad50 strain growth inhibition; at 50.0 µM; hits give high values
Summary of the method: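 Growth of the mutant yeast was measured after compound exposure and referenced to vehicle-treated cultures.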

[2] = NCI Yeast Anticancer Drug Screen. Data for the mec2-1 strain (AID 157); conditions: S. cerevisiae mec2-1 strain, at 50.0 µM, hits give high values
Summary of the method: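 Vehicle-treated cultures served as reference for growth inhibition of compound-exposed mec2-1 yeast.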

[3] = NCI Yeast Anticancer Drug Screen. Data for the sgs1 mgt1 strain (AID 161);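 also: 0% = growth of cultures given vehicle only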; conditions: S. cerevisiae sgs1 mgt1 strain, at 50.0 µM, hits give high values
Summary of the method: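 Mutant yeast exposed to compound; growth scored against vehicle-only wells.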

[4] = NCI Yeast Anticancer Drug Screen. Data for the cln2 rad14 strain (AID 165);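 also: 0% = growth equal to vehicle treated cultures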; conditions: S. cerevisiae cln2 rad14 strain, at 50.0 µM, hits give high values
Summary of the method: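 Each compound was tested on cln2 rad14 yeast. Inhibition of growth was calculated against vehicle-exposed controls.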

[5] = NCI Yeast Anticancer Drug Screen. Data for the mlh1 rad18 strain (AID 175); conditions: S. cerevisiae mlh1 rad18 strain growth inhibition; at 50.0 µM; hits give high values
Summary of the method: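 Vehicle-treated cultures served as the reference for growth inhibition in a yeast strain carrying DNA damage repair alterations exposed to each compound.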

[6] = NCI Yeast Anticancer Drug Screen. Data for the bub3 strain (AID 167); conditions: S. cerevisiae bub3 mutant strain, at 50.0 µM, hits give high values
Summary of the method: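 Whole-cell yeast assay. The mutant strain was incubated with compounds, and growth inhibition was determined by comparison with vehicle-treated cells.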

Measured: growth inhibition

COC(=O)C(Cc1ccccc1)NC(=O)C(Cc1ccccc1)NC(=O)CNC(=O)C(CSC(c1ccccc1)c1ccccc1)NC(=O)C(CSC(c1ccccc1)(c1ccccc1)c1ccccc1)NC(=O)OCc1ccccc1 (stereo unspecified) (Cbz-C(Trt)C(Benzhydryl)GFF-OMe; configuration not given here)
inactive: [1] -5.55% | [2] 25.4% | [3] 19% | [4] -14.9% | [5] 28.1%

c1cc2c3c(c1)CCC3CCC2 (stereo unspecified)
inactive: [1] -50.1% | [2] -48% | [3] -50.9% | [4] 12.8% | [5] -4.85%

O=C(CCCCCCC(=O)ON1C(=O)CCC1=O)ON1C(=O)CCC1=O
inactive: [1] -16.9% | [2] -3.55% | [3] -16.8% | [4] 13.8% | [5] -4.1%

Cc1c2c(n3c(nc4ccccc43)c1C#N)N(c1ccc(Cl)cc1)CC2
inactive: [1] 1.1% | [2] -1.3% | [3] -10.8% | [4] 7.35% | [5] -15.3%

Cn1nc(-c2ccccc2)c(N=[N+]=[N-])cc1=O
inactive: [1] -18.1% | [2] 14.6% | [3] -41.3% | [4] -11.9% | [5] -34.6%

CCN(CC)CCCNc1[nH]ncc2c(C)c3nc4ccccc4c3cc12
inactive: [1] 14.1% | [2] -10.2% | [3] 14.7% | [4] 10.1% | [6] 9.4% | [5] -4.05%

O=C(CCSCCC(=O)N/N=C/c1ccccc1F)N/N=C\c1ccccc1F
inactive: [1] 22.6% | [2] 10.7% | [3] 38.1% | [4] 27.4% | [5] 21.8%

O=C(/C(N=Nc1ccccc1)=C(\O)c1ccccc1)c1ccccc1
inactive: [1] -8.15% | [2] -9.7% | [3] 2.45% | [4] 11.8% | [5] -6.2%

O=[N+]([O-])c1cccc(/C=N\NS(=O)(=O)c2ccc(Cl)cc2)c1O
inactive: [1] -11.7% | [2] -13.3% | [3] -11.8% | [4] -2.3% | [5] -5.9%

CC1(Cn2ccc(=O)[nH]c2=O)CC(C2(C)OCCO2)C(=O)O1 (stereo unspecified)
inactive: [1] -16.6% | [2] -22.3% | [3] -33.1% | [4] -30.7% | [5] -14.4%

O=C1OCC(Cc2ccc3c(c2)OCO3)[C@H]1Cc1ccc(O)cc1 (stereo partly specified)
inactive: [1] 1.45% | [2] -18% | [3] 17.6% | [4] 21.9% | [5] -5.9%

N#CNC(N)=Nc1ccc(Cl)cc1
inactive: [1] 5.35% | [2] 7.5% | [3] -27.9% | [4] 19.6% | [5] -17.4%

CC(C)OCC(O)CNCCN (stereo unspecified)
inactive: [1] -30.8% | [2] -20.9% | [3] -7.9% | [4] -2.5% | [5] -0.75%

COc1ccc2c(c1)OC1(OCCO1)[C@@H]1C2CC[C@@]2(C)C1CCC21OCCO1 (stereo partly specified)
inactive: [1] 48.2% | [2] 17.9% | [3] 38.9% | [4] 28.8% | [5] 58.5%

N#Cc1cc(-c2ccccc2)c[nH]c1=O
inactive: [1] -8.55% | [2] -1.45% | [3] -4.6% | [4] -36.9% | [5] -1.55%

CNC(=S)N(C)/N=C/c1ccccc1
inactive: [1] 10.3% | [2] 2.4% | [3] -3.75% | [4] -28.9% | [5] 3%

O=[N+]([O-])c1ccc(/C=N/Nc2cnnc(Cl)c2Cl)cc1
inactive: [1] -0.6% | [2] 1.75% | [3] -1.95% | [4] -33% | [5] 1.65%

N#CC(CCc1ccccc1)(c1ccccc1)c1ccccc1
inactive: [1] -15.5% | [2] -9.05% | [3] -5.85% | [4] -45.5% | [5] -15.7%

CC(=O)NC(Cc1ccc(OC(C)=O)c(OC(C)=O)c1)C(C)=O (stereo unspecified)
inactive: [1] -10.4% | [2] 9.7% | [3] -0.7% | [4] -8.3% | [5] 6%

N#CCCN(CCC#N)Cc1ccc2c(O)c(CN(CCC#N)CCC#N)ccc2c1O
inactive: [1] 23.8% | [2] 7.35% | [3] 3.35% | [4] -1.65% | [5] 3.65%

OC(CNC1CCCCC1)(c1ccccc1)c1ccccc1
inactive: [1] -11.2% | [2] -8.35% | [3] 13.9% | [4] 10.8% | [5] -20.6%

C(#CC(Sc1ccccc1)=C(Sc1ccccc1)Sc1ccccc1)Sc1ccccc1
inactive: [1] 3.1% | [2] 2.15% | [3] -21.9% | [4] -32.3% | [5] -6.25%

CSC(=S)/C(=C/Nc1ccccn1)c1ccccc1
inactive: [1] 39.5% | [2] 14.5% | [3] -8.6% | [4] 15.2% | [5] 14.9%

COC(=O)C1OC(O[C@H]2CC[C@]3(C)[C@H]4CC=C5[C@@H]6CC(C)(C)CC[C@]6(C(=O)OC6OCC(O)C(O)C6OC6OC(C)C(OC7OCC(O)C(O)C7O)C(OC7OCC(O)(CO)C7O)C6O)[C@H](O)C[C@@]5(C)[C@]4(C)CC[C@H]3C2(C)C)C(O)C(O)C1O (stereo partly specified)
inactive: [1] 16.1% | [2] -10.3% | [3] -6.1% | [4] 34.6% | [5] 10.3%

Cc1nc2nn[nH]n2c(=O)c1CCO
inactive: [1] 13.2% | [2] 0.15% | [3] 16.2% | [4] 14.2% | [5] -51.6%

C=CCN(CC=C)C(=S)NC(=O)c1ccccc1
inactive: [1] 17.8% | [2] 27.8% | [3] 53.2% | [4] 16.9% | [5] 2.25%

CN(C)c1nnnn1-c1c(N)n(C)c(=O)n(C)c1=O
inactive: [1] -30.1% | [2] -23.2% | [3] 0% | [4] 6.4% | [5] -27.1%

O=C1CC[C@H]2[C@@H]3N1c1ccccc1[C@@]31CCN3C/C(=C/CBr)[C@@H]2C[C@H]31
inactive: [1] 21.4% | [2] -3.05% | [3] 6.25% | [4] 19.4% | [5] 11.1%

COc1ccc2c(ccc3[nH]c4c(C)cnc(NCCCN)c4c32)c1
inactive: [1] -39.6% | [2] -31.8% | [3] -29.3% | [4] -15.1% | [5] -39.8%

O=S(Cc1ccccc1)/C(=C/NC(=S)N=Nc1c(O)[nH]c2ccccc12)c1ccccc1 (stereo unspecified)
inactive: [1] 15.3% | [2] -11.1% | [3] 14.2% | [4] 33.2% | [5] -3.1%

CC(=O)OCC(=O)C1(O)CCC2C3CCC4=CC(=O)CCC4(C)C3(SC#N)CC(=O)C21C (stereo unspecified)
inactive: [1] -8% | [2] 19.9% | [3] 27.2% | [4] 13.2% | [5] 2.45%

CC(C)(C)n1nc(C2CC2)cc1NC(=O)Nc1ccc(Cl)cc1
inactive: [1] -0.55% | [2] -8.25% | [3] -8.55% | [4] 8.85% | [5] 2.4%

CCOCC(=O)NC1Cc2cc(OC)c(OC)cc2C1O (stereo unspecified)
inactive: [1] -29.8% | [2] -6.2% | [3] 0.1% | [4] -17.1% | [5] 15.6%

COc1ccc(/C=C2/CSCC3=C2NC(=S)NC3c2ccc(OC)c(OC)c2OC)c(OC)c1OC (stereo unspecified)
inactive: [1] 12.8% | [2] 13.9% | [3] 37% | [4] 34.6% | [5] 10.9%

Nc1nc(N)c2ncn(Cc3c(Cl)cccc3Cl)c2n1
inactive: [1] -3.75% | [2] -3.95% | [3] 1.9% | [4] 6.8% | [5] -9.65%

CC1(c2ccc(-c3ccccc3)cc2)NC(=O)NC1=O (stereo unspecified)
inactive: [1] 3.55% | [2] 10.3% | [3] 14.9% | [4] -22.5% | [5] -2.3%

CCOC(=O)CCC(NC(=O)c1ccc(NC)c([N+](=O)[O-])c1)C(=O)OCC (stereo unspecified)
inactive: [1] 58.9% | [2] -1.9% | [3] 11.4% | [4] 18.8% | [5] 0.8%

CN1C(=O)C2C(C1=O)[C@H]1c3ccccc3C=CN1[C@@H]2C(=O)c1ccccc1 (stereo partly specified)
inactive: [1] 13.2% | [2] 7.7% | [3] -0.25% | [4] 0.6% | [5] 10.1%

CC1(C)N=C(C(N)=O)c2ncn(CCCO)c2N1
inactive: [1] -13.5% | [2] -12.6% | [3] -48.4% | [4] 23.2% | [5] -6.8%

C1=C(c2ccccc2)C(c2ccccc2)=C(c2ccccc2)C(c2ccccc2)C(c2ccccc2)=N1 (stereo unspecified)
inactive: [1] 2.75% | [2] 10.2% | [3] -2.95% | [6] -2.5% | [5] 8.55%

O=[N+]([O-])c1ccc(/C=N\N=P(c2ccccc2)(c2ccccc2)c2ccccc2)cc1
inactive: [1] -6.25% | [2] 3.25% | [3] 12.8% | [6] -4.65% | [5] -3.85%

CCOC(=O)c1[nH]n(-c2ccccc2)c(=O)c1/C=N/C(=S)NCCc1ccc(OC)c(OC)c1
inactive: [1] 2.05% | [2] -0.6% | [3] 5.4% | [6] -21% | [5] 13.2%

CC1CC(C)OC(c2ccco2)O1 (stereo unspecified)
inactive: [1] 2.4% | [2] -20.6% | [3] -11.9% | [6] -15.1% | [5] 16.2%

CN(C)c1ccc2c(SCC(=O)OCC(=O)C3(O)CCC4C5CCC6=CC(=O)C=CC6(C)C5C(O)CC43C)c3ccc(N(C)C)cc3nc2c1 (stereo unspecified)
inactive: [1] 42.6% | [2] 45.4% | [3] 57.2% | [6] 42.2% | [5] 60.9%
